Results reported in PubChem BioAssay AID602127 (Broad Institute, 2011).
Entries with a potency or affinity are not part of this list. Activity calls are given as the source filed them.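 Rule for the calls: active = every repeat test judged active, meaning a falling signal with potency within twice the top valid dose; inconclusive = repeat tests disagree on the call; inactive = every repeat test inactive, including signal moving upward.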

Target: Cyclin-dependent kinase 2 (Homo sapiens) (UniProt P24941)
Assay: inhibition of human CDK2/cyclin A – biochemical, cherry-picked samples, selectivity assay for Dyrk1A inhibitor project, dose response (AID 602127)
Settings: ADP-Glo luminescence, 60 min; series mostly up to 10 µM

## COc1ccc2c(c1)[nH]c1c(C)nccc12
  outcome: inactive
